# PubChem BioAssay (NCI)
# Several values for one entry are separate records, joined by “and”; a condition that tells them apart may be missing. Equal entries are not always repeated. Compounds without any hit were thinned out: in the full panel of roughly 83,000, 20% have a hit.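 Growth was measured after 48 h exposure to one concentration of compound in 96-well plates. Values under 10 count as active.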 Activity calls are given as the source filed them.
# Test system: HL-60(TB) leukemia
# Assay: NCI-60 one-dose screen, 48 h (100 = growth as untreated, 0 = no growth, -100 = all killed)
# Details: 10 µM unless noted
row,Structure (SMILES),growth
1,Cc1cc(Cl)nc(N(CCNc2ccnc3cc(Cl)ccc23)Cc2ccco2)n1,-47.7% (active)
2,O=C(CN1C(=O)NC2NC(=O)NC21)N/N=C/c1ccccc1[N+](=O)[O-] (stereo not given),99.2% (inactive)
3,Cc1cn(-c2cc(NC(=O)c3cncc(C#Cc4cnc(N)c5ncccc45)c3)cc(C(F)(F)F)c2)cn1,18.7% (inactive)
4,Cc1ccc2c(ccc3c[n+]4c5ccccc5ccc4n32)c1,2.59% (active)
5,O=Nc1ccc(NO)c2ccccc12,108% (inactive) and 26.9% (inactive)
6,O=C1CNC(c2ccccc2)C(c2ccccc2)N1 (stereo not given),106% (inactive)
7,COc1ccc(Nc2nc(N/N=C/c3ccc(O)cc3)nc(Nc3ccc([N+](=O)[O-])cc3)n2)cc1,116% (inactive)
8,CCOC(=O)C(=Cc1cccc(Br)c1)C(=O)OCC,-6.91% (active)
9,O=C(/C=C/c1ccc(C(F)(F)F)cc1)c1ccc(Nc2nc(NCCO)nc(N3CCOCC3)n2)cc1,15.4% (inactive)
10,Cn1c(I)c(C#C[Si](C)(C)C)c(=O)n(C(=O)c2ccccc2)c1=O,-59% (active)
11,NC1=NC(c2ccccc2)N=C(Nc2ccccc2)N1 (stereo not given),95.7% (inactive) and 111% (inactive)
12,NC(=O)c1ccccc1NC(=O)c1ccccc1Cl,64.4% (inactive)
13,Nc1n[nH]c2ccc([C@H]3[C@@H]4C5CCC(C5)[C@@H]4c4c(ccc5[nH]ncc45)N3S(=O)(=O)C3CC3)cc12 (stereo not given in full),-19.6% (active)
14,Cn1c(=O)c2c(nc(NC3=NS(=O)(=O)c4ccccc43)n2CC(=O)N2CCc3ccccc32)n(C)c1=O,111% (inactive)
15,C=CCn1c(SCC(=O)Nc2ccc(C(=O)/C=C/c3cc(OC)c(OC)c(OC)c3)cc2)nnc1-c1ccccc1,71.8% (inactive)
16,Nc1ccn([C@@H]2O[C@H](COP(=O)(O)O[C@@H]3C[C@H](n4cc(F)c(=O)[nH]c4=O)O[C@@H]3COP(=O)(O)O[C@@H]3C[C@H](n4cc(F)c(=O)[nH]c4=O)O[C@@H]3COP(=O)(O)O[C@@H]3C[C@H](n4cc(F)c(=O)[nH]c4=O)O[C@@H]3COP(=O)(O)O[C@@H]3C[C@H](n4cc(F)c(=O)[nH]c4=O)O[C@@H]3COP(=O)(O)O[C@@H]3C[C@H](n4cc(F)c(=O)[nH]c4=O)O[C@@H]3COP(=O)(O)O[C@@H]3C[C@H](n4cc(F)c(=O)[nH]c4=O)O[C@@H]3COP(=O)(O)O[C@@H]3C[C@H](n4cc(F)c(=O)[nH]c4=O)O[C@@H]3COP(=O)(O)O[C@@H]3C[C@H](n4cc(F)c(=O)[nH]c4=O)O[C@@H]3COP(=O)(O)O[C@@H]3C[C@H](n4cc(F)c(=O)[nH]c4=O)O[C@@H]3COP(=O)(O)O[C@@H]3C[C@H](n4cc(F)c(=O)[nH]c4=O)O[C@@H]3COP(=O)(O)OCCOCCOCCOCCOCCOCCO)[C@H](O)C2O)c(=O)n1 (stereo not given in full),38.3% (inactive)
17,Cc1nn(-c2cc(=O)[nH]c3ccc(Cl)cc23)c(N)c1C#N,100% (inactive)
18,CCN(CC)CC(O)CNc1c2ccc([N+](=O)[O-])cc2nc2cc(OC)c(OC)cc12 (stereo not given),-17.5% (active)
19,COc1cccc(-c2cc(-c3cccs3)c(C#N)c(=O)[nH]2)c1,102% (inactive)
20,CC(C)(C)CC(C)(C)c1ccc(OCCOCC[N+](C)(C)CC(=O)[O-])cc1,96.1% (inactive)

row,Structure (SMILES),growth
1,Cc1[nH]c2ccccc2c(=O)c1CC=C(Cl)Cl,57.5% (inactive)
2,O=C(Nc1ccc(Cl)cc1F)c1ccccc1O,19.9% (inactive)
3,Cc1ccccc1/C=C/C(=O)c1cccc(OCCCOc2cccc(C(=O)/C=C/c3ccccc3C)c2)c1,78.2% [3 µM] (inactive)
4,O=C(Nn1c2c(sc1=Nc1ccccc1)C(=O)c1ccccc1C2=O)c1cc2ccc1CCc1ccc(cc1)CC2,91.6% (inactive)
5,N#Cc1c(-c2ccc(Cl)cc2)c(C#N)c2c(C#N)c(N)nn2c1N,85.8% (inactive)
6,CN(C)CCN1CCN(c2ncccc2C2Nc3ccccc3-n3cccc32)CC1 (stereo not given),98.7% (inactive)
7,CCN1C(=O)N(CC)C2C1NN=c1s/c(=C\c3ccc(Cl)cc3Cl)c(=O)n12 (stereo not given),-52.1% (active)
8,Nc1ncnc2c1c(-c1ccc(Oc3ccccc3)cc1)nn2C[C@@H]1SSC[C@H]1O,-27.5% (active)
9,COc1cc(OC)c(/C=C/C(=O)c2c(OC)cc(OC)cc2OC)c(OC)c1,-25.1% (active)
10,COc1cc(-c2nn(-c3cccc(NC(=O)NCCNC(=O)c4ccccc4)c3)cc2-c2ccncc2)ccc1Cl,-8.76% (active)
11,O=S(=O)(Nc1ncccn1)c1ccc(NC2Nc3nc4ccccc4nc3S2)cc1 (stereo not given),101% (inactive)
12,COc1ccc(C2NC(=O)Nc3ccccc32)c(OC)c1 (stereo not given),93.2% (inactive)
13,C[C@@H](C(=O)NCCCC#Cc1cnc(Nc2ccc(C#N)cc2)nc1NC1CC1)N(C)C(=O)/C=C/CN(C)C,42.6% (inactive)
14,FC(F)(F)c1cc(CNc2ncc(Br)c(Cl)n2)cc(C(F)(F)F)c1,101% (inactive)
15,COc1ccc(C(=O)COC(=O)[C@H](C[Se][Se]C[C@H](NC(=O)c2ccc(Br)cc2F)C(=O)OCC(=O)c2ccc(OC)cc2)NC(=O)c2ccc(Br)cc2F)cc1,2.8% (active)
16,O=C(c1ccccc1)C1CCC1,88.2% (inactive)
17,COc1cccc2cc(-c3cc4ccccc4[nH]3)/c(=N/C(=S)Nc3ccccc3)oc12,101% (inactive)
18,COc1cc(-c2nc(SC(C)C)nc(Nc3cccc(C)c3)c2C#N)cc(OC)c1OC,98.3% (inactive)
19,Cc1cccc2c(=O)c3c(sc12)c(NCCCN)nc1ccccc13,-34.9% (active)
20,CC(C)Cc1ccc(C(C)C(=O)NCc2ccc(Cn3c(=O)sn(CCCI)c3=O)cc2)cc1 (stereo not given),74.9% (inactive) and -41.5% (active)
